Screening data as filed in PubChem BioAssay.
This is a sample that favours compounds with a hit; in the whole collection about 21% have one here.
CHX counter = affects cycloheximide protein synthesis inhibition readout, counter-screen | cell reporter, cycloheximide protein synthesis inhibition counterscreen | max response, % | actives 12% (n = 300,000) | AID 2314; in the data active means max response mostly above about 13%, no sharp cut-off; inactive means mostly below about 14%; further: read at 38.3 µM for the half of the compounds with a filed dose; 0% is about no effect
Pf growth 48h = inhibits P. falciparum growth in the first generation, 48 h; P. falciparum luciferase growth in erythrocytes, 48 h; Potency, µM (titrated, usually from 28.7 µM), for the others: at the highest dose activity change, negative = inhibition, actives largely listed as inhibitors; actives 5.9% (n = 310,000); further: potency means the concentration at half of the fitted maximal effect; on the % scale 0 is the no-effect control and ±100 the full control effect
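Erythrocytes infected with P. falciparum carrying an integrated firefly luciferase reporter (2% hematocrit, 0.1% parasitemia final) were exposed to compounds in RPMI 1640 with 0.5% Albumax at 37 C, 5% CO2. Growth inhibition was scored as reduced luminescence.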
NS1 function inh = inhibitors of influenza NS1 protein function; Potency, µM (doses to about 46.1 µM), for inactives: at the highest dose activity, positive = more growth; actives 0.4% (n = 270,000); calls by dose curve; further: potency means the concentration at half of the fitted maximal effect; actives are rising curves; nearly all actives have a fitted effect of over 50% in size
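Growth recovery, yeast-based: influenza A NS1 expressed in S. cerevisiae causes slow growth, and suppressors are detected by OD600. The parent strain without NS1 is used as positive control.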
Shiga toxin inh = inhibitors of Shiga toxin in Vero cells; Vero cells, Shiga toxin protein synthesis inhibition reporter; inhibition, % at 38.7 µM; actives 9.2% (n = 290,000); AID 2315; in the data active means inhibition mostly above about 28%, no sharp cut-off; inactive means mostly below about 43%; further: 0% is about no effect
Pf growth 96h = inhibits malaria parasite growth, 96 h; P. falciparum luciferase reporter growth, 96 h; Potency, µM (titrated, usually from 28.7 µM), for the others: top-dose activity change, negative = inhibition, hits mostly inhibitors; actives 6.9% (n = 320,000); AID 504834; further: potency means the concentration at half of the fitted maximal effect; on the % scale 0 is the no-effect control and ±100 the full control effect
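Readout is luminescence from an integrated firefly luciferase in P. falciparum. Red cells, 2% hematocrit and 0.05% parasitemia final, were cultured with compound through two parasite generations (96 hours) at 37 C, 5% CO2.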
An asterisk follows results filed as active; i = inactive; u = inconclusive; x = no result shown; [ ] = another dose, or the depositor's remark. Unless noted, the call rests on the fitted dose curve; in most records, active means well fitted inhibition curve with a large enough effect; inconclusive means small, poorly fitted or top-dose-only effect, or another doubt; inactive means no such curve, though single readings can be large or run the other way.

SMILES | CHX counter | Pf growth 48h | NS1 function inh | Shiga toxin inh | Pf growth 96h
COc1ccc(Cl)cc1C(=O)Nc1ccc2nc3n(c(=O)c2c1)CCCC3 | 0 | u | -1% | 14 | 2.1µM*
Cc1csc(NC(=O)c2c(-c3c(Cl)cccc3Cl)noc2C)n1 | -2 | u | 0% | -11 | x
Cc1cccc(OCC(=O)NNc2c3ccccc3nc3ccccc23)c1 | 1 | u | -21% | 15 | 3.7µM*
CCC(=Nc1ccccc1N)c1c(O)[nH]c(=O)[nH]c1=O | 52* | 82% | -7% | 99* | u
Nc1c(C(=O)CSc2nncn2-c2ccccc2)c(=O)[nH]c(=O)n1C1CC1 | x | u | x | x | 12µM*
COc1ccc(/C=C/C(=O)NCCSCc2ccco2)cc1 | 17* | -5% | -3% | 36 | 9.3µM*
COCC(C)NC(C(=O)Nc1ccc(C)c(Cl)c1)c1ccccc1 (centres undefined) | 5 | x | -22% | -16 | 3%
NC(N)=NCCC[C@@H](N)C(=O)NCC(=O)N[C@@H](CC(=O)O)C(=O)N[C@@H](Cc1c[nH]c2ccccc12)C(=O)O | -7 | x | x | -14 | x
COc1ccc(NC(=O)/C(Cl)=C(/Cl)S(=O)Cc2ccccc2)cn1 (centres undefined) | 48* | 15µM* | -175% | 24 | x
Cc1ccc(CNC(=O)CCC2CCCN(C(=O)c3ccc4c(c3)OCO4)C2)o1 (centres undefined) | 12 | -8% | 1% | 13 | 20%
CCOC(=O)N1CCN(S(=O)(=O)c2cc(Br)cc3c2N(C(=O)CC)CC3)CC1 | -3 | 11% | -2% | 5 | x
O=C(N/N=C/c1cc(Br)ccc1O)Nc1ccccc1 | -2 | u | -33% | 76* | 8.3µM*
CC(=O)N(CCC(Cc1ccccc1)c1ccco1)Cc1ccco1 (centres undefined) | 1 | u | 2% | 12 | u
CN1C(=O)C(=Cc2c(OCc3cnc(Cl)s3)ccc3ccccc23)C(=O)N(C)C1=O | 53* | 37% | 7% | 83* | 26%
COCCCNC(=S)N(Cc1cccnc1)Cc1ccc(OC)c(OC)c1 | -3 | -10% | -5% | -5 | u
CCOC(=O)C1CCCN(C(=O)CCCn2nc(C)n3c(cc4sccc43)c2=O)C1 (centres undefined) | -12 | x | -6% | -19 | 2.9µM*
COc1ccc(C(=O)NCCn2ccc3ccccc32)cc1 | 13* | u | -17% | 4 | 0%
COc1cc(/C=N/Nc2ccc(Cl)cc2)ccc1OC(=O)c1cccs1 | 16* | 2% | -19% | 14 | -18%
CCc1ccc(NC(=O)Cn2nc(C(F)(F)F)c3c2CCC3)cc1 | -4 | 39% | 8% | 14 | 68%
Cc1ccc2c(c1)nnn2C1CCN(S(=O)(=O)c2ccc(C(=O)N(C)C)cc2)CC1 | -5 | u | -8% | 5 | -25%
COc1ccc(C2CC2C(C)=O)cc1 (centres undefined) | 20 | -8% | x | 3 | 27%
CCOC(=O)c1c(C)[nH]c(C(=O)OCc2ccccc2F)c1C | 50* | 56% | 6% | 115* | 161%
O=C(Nc1ccc(Cl)cc1)OCc1cn(-c2ccccc2)nn1 | 30* | 231% | x | 30 | 33%
O=C(/C=C/c1ccc([N+](=O)[O-])cc1)NCc1ccco1 | 20 | 60% | -6% | 27* | u
N#C/C(=C(/O)CCl)c1nc2ccccc2[nH]1 | 7 | u | x | -3 | 10µM*
SMILES | CHX counter | Pf growth 48h | NS1 function inh | Shiga toxin inh | Pf growth 96h
CC(C)c1ccc(Nc2ccc(C(=O)O)cc2[N+](=O)[O-])cc1 | 19* | -10% | -89% | 43 | 1%
O=C1NC(=O)C2(COC(c3cccnc3)OC2)S1 (centres undefined) | 4 | 9% | 11% | 20 | -16%
Cc1ccc(C)c(CSc2ccc3nnc(-c4ccccn4)n3n2)c1 | 1 | 13µM* | x | -20 | u
N#CCC(=O)Nc1ccc(C(=O)OCC(=O)NCCCc2ccccc2)cc1 | -1 | -79% | -2% | 4 | 1.2µM*
O=C(Nc1ccc(C(=O)OC2CCCCC2)cc1)c1ccncc1 | 12 | 13% | -14% | 7 | 5.2µM*
COC(=O)c1cc(C(=O)Nc2cc(C)on2)cc([N+](=O)[O-])c1 | -2 | 18% | 7% | x | -2%
Cc1ccccc1C(C(=O)NC1CCCCC1)N(C(=O)c1ccccn1)c1cccnc1 (centres undefined) | 0 | 12% | -4% | 1 | 30%
CN(CCc1ccccn1)C(=O)c1cc(COc2ccc(F)cc2F)on1 | 8 | 9% | -4% | 17 | u
Cc1nc(C)c(-c2csc(Nc3ccc(S(N)(=O)=O)cc3)n2)s1 | 2 | 21% | 13% | -7 | 27%
